Measured values from ChEMBL document CHEMBL2218924, “A broad activity screen in support of a chemogenomic map for kinase signalling research and drug discovery” (Biochem J, 2013).

Key:
[1] = target: Tyrosine-protein kinase Fer (Homo sapiens) (UniProt P16591); details: at 10 µM
[2] = target: Tyrosine-protein kinase Fes/Fps (Homo sapiens) (UniProt P07332); details: at 1 µM
[3] = target: Tyrosine-protein kinase Fes/Fps (Homo sapiens) (UniProt P07332); details: at 10 µM
[4] = target: Tyrosine-protein kinase Fgr (Homo sapiens) (UniProt P09769); details: at 1 µM
[5] = target: Tyrosine-protein kinase Fgr (Homo sapiens) (UniProt P09769); details: at 10 µM
[6] = target: Vascular endothelial growth factor receptor 1 (Homo sapiens) (UniProt P17948); details: at 1 µM
[7] = target: Vascular endothelial growth factor receptor 1 (Homo sapiens) (UniProt P17948); details: at 10 µM
[8] = target: Receptor-type tyrosine-protein kinase FLT3 (Homo sapiens) (UniProt P36888); details: at 1 µM
[9] = target: Receptor-type tyrosine-protein kinase FLT3 (Homo sapiens) (UniProt P36888); details: at 10 µM
[10] = target: Vascular endothelial growth factor receptor 3 (Homo sapiens) (UniProt P35916); details: at 1 µM
[11] = target: Vascular endothelial growth factor receptor 3 (Homo sapiens) (UniProt P35916); details: at 10 µM
[12] = target: Macrophage colony-stimulating factor 1 receptor (Homo sapiens) (UniProt P07333); details: at 1 µM
[13] = target: Macrophage colony-stimulating factor 1 receptor (Homo sapiens) (UniProt P07333); details: at 10 µM
[14] = target: Tyrosine-protein kinase Fyn (Homo sapiens) (UniProt P06241); details: at 1 µM
[15] = target: Tyrosine-protein kinase Fyn (Homo sapiens) (UniProt P06241); details: at 10 µM
[16] = target: T1, Mitogen-activated protein kinase kinase kinase kinase 2 (Homo sapiens) (UniProt Q12851); details: at 1 µM
T1 sequence (whole entry): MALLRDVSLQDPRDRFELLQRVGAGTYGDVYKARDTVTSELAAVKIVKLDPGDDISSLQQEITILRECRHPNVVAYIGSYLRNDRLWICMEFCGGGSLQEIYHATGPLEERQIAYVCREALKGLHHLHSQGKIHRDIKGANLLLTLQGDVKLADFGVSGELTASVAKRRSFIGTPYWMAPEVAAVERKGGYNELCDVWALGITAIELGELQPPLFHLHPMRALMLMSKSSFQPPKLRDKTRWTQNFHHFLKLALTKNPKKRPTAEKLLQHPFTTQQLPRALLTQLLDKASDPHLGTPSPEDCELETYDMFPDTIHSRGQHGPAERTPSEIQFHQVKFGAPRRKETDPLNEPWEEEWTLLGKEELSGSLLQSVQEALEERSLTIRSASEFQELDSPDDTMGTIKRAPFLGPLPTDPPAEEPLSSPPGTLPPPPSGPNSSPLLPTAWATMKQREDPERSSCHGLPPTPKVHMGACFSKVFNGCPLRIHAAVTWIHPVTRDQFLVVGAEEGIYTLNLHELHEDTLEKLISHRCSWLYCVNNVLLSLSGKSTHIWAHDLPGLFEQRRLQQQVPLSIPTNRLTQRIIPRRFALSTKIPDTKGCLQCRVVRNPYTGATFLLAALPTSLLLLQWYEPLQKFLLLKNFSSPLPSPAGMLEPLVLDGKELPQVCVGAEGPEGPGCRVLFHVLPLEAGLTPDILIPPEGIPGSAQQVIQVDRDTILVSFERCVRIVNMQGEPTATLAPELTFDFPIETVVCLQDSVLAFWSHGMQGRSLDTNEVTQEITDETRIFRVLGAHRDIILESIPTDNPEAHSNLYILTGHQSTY

[17] = target: T1, Mitogen-activated protein kinase kinase kinase kinase 2 (Homo sapiens); details: at 10 µM
[18] = target: G protein-coupled receptor kinase 5 (Homo sapiens) (UniProt P34947); details: at 10 µM
[19] = target: G protein-coupled receptor kinase 6 (Homo sapiens) (UniProt P43250); details: at 10 µM
[20] = target: T2, Rhodopsin kinase GRK7 (Homo sapiens) (UniProt Q8WTQ7); details: at 1 µM
T2 sequence (whole entry): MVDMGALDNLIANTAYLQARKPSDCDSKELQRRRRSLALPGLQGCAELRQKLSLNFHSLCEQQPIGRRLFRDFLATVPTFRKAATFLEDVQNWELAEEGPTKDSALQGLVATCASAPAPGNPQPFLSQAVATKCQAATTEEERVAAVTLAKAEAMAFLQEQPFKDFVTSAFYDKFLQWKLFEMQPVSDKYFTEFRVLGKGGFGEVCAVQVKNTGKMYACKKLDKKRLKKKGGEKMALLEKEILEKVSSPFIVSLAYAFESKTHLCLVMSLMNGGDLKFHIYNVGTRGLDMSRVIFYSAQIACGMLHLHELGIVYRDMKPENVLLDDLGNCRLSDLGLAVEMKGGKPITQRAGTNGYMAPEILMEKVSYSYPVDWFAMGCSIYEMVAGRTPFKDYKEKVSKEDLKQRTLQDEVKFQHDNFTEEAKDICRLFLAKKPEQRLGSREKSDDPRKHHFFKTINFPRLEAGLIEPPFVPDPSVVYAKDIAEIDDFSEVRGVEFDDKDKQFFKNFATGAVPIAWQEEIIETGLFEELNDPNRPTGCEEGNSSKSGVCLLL

Sequence of Tyrosine-protein kinase Fer (Homo sapiens) (P16591 whole entry, looked up): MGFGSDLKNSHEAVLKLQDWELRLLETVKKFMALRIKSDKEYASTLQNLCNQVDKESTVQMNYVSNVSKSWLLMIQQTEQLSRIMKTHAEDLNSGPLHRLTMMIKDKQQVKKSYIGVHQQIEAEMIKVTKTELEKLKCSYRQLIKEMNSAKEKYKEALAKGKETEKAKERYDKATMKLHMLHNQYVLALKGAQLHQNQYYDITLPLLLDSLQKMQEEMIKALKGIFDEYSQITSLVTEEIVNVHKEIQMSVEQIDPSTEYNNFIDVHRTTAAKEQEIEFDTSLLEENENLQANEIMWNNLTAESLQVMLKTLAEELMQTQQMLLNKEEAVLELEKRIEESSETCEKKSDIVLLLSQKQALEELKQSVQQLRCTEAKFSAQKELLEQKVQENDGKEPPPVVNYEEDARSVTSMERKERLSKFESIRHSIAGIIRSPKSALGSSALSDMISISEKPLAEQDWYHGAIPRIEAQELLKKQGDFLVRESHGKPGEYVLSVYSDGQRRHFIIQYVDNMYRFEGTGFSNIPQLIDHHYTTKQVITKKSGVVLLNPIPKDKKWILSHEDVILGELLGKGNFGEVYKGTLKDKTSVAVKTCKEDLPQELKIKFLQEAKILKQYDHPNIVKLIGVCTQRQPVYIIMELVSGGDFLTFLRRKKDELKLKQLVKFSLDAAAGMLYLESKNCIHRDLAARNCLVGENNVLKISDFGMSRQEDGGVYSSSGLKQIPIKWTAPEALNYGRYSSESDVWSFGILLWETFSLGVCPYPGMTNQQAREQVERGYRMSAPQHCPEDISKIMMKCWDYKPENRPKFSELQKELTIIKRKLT
Sequence of G protein-coupled receptor kinase 5 (Homo sapiens) (P34947 whole entry, looked up): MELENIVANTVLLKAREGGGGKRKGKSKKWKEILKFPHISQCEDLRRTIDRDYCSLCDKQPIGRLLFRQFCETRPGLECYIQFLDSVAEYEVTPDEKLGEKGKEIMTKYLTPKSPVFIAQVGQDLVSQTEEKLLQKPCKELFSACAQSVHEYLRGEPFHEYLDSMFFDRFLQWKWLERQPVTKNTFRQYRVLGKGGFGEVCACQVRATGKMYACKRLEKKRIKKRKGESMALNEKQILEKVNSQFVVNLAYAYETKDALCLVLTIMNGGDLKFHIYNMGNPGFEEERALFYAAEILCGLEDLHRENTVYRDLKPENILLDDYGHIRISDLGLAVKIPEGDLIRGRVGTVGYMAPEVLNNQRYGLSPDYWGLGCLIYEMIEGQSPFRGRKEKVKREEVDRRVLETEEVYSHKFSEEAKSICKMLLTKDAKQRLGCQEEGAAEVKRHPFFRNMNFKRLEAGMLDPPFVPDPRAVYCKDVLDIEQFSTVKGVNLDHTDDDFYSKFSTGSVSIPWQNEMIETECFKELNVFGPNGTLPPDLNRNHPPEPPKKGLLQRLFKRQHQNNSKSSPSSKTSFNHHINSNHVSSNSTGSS
Sequence of Tyrosine-protein kinase Fyn (Homo sapiens) (P06241 2-537 limits assumed): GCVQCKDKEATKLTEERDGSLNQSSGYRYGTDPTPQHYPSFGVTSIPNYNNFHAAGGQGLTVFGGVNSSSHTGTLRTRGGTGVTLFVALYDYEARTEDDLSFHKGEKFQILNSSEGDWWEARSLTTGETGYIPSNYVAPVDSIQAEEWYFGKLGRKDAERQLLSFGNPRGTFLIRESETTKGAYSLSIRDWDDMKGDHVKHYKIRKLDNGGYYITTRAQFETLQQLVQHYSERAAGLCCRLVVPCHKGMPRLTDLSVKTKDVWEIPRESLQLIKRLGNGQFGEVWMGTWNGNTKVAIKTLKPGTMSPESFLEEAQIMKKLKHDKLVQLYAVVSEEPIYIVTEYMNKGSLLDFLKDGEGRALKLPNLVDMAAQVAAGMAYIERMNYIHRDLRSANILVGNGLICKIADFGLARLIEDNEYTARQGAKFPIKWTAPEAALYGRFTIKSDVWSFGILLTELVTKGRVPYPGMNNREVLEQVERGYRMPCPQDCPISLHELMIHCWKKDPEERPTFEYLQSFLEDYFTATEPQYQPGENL
Sequence of Tyrosine-protein kinase Fgr (Homo sapiens) (P09769 2-529 limits assumed): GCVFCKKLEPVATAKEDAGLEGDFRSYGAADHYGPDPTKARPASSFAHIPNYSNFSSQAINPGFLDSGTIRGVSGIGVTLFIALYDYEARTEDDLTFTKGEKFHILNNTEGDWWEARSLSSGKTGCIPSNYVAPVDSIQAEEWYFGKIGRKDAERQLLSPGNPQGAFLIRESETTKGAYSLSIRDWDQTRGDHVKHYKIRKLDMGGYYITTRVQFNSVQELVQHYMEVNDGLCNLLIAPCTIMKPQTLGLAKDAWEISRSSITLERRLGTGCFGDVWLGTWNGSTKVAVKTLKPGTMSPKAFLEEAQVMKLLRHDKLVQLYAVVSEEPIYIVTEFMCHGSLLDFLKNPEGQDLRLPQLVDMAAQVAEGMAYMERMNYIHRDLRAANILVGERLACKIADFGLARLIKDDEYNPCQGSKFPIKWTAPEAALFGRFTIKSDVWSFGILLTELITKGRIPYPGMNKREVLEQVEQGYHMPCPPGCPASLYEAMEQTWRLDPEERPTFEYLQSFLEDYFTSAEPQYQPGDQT
Sequence of Tyrosine-protein kinase Fes/Fps (Homo sapiens) (P07332 whole entry): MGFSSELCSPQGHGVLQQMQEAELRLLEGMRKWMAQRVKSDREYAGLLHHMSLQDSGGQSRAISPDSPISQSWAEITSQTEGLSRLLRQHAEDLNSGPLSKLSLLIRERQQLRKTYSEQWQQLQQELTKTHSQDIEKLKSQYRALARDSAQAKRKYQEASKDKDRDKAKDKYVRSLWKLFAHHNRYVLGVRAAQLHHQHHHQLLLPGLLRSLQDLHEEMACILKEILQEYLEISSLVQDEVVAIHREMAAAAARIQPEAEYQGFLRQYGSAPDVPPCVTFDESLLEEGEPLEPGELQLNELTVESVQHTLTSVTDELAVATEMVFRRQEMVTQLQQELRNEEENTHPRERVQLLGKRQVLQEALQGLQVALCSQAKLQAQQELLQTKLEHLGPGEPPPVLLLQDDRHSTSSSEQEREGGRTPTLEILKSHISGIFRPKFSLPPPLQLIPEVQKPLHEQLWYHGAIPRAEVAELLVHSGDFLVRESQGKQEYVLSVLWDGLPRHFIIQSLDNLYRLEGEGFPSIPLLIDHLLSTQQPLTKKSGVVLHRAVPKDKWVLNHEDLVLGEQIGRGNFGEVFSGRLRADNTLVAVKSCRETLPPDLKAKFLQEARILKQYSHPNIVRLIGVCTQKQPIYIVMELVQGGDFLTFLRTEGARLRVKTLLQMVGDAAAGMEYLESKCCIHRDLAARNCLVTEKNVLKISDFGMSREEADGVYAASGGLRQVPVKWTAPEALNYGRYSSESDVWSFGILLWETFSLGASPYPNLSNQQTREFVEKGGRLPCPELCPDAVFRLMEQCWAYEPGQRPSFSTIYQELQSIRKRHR
Sequence of Vascular endothelial growth factor receptor 1 (Homo sapiens) (P17948 whole entry): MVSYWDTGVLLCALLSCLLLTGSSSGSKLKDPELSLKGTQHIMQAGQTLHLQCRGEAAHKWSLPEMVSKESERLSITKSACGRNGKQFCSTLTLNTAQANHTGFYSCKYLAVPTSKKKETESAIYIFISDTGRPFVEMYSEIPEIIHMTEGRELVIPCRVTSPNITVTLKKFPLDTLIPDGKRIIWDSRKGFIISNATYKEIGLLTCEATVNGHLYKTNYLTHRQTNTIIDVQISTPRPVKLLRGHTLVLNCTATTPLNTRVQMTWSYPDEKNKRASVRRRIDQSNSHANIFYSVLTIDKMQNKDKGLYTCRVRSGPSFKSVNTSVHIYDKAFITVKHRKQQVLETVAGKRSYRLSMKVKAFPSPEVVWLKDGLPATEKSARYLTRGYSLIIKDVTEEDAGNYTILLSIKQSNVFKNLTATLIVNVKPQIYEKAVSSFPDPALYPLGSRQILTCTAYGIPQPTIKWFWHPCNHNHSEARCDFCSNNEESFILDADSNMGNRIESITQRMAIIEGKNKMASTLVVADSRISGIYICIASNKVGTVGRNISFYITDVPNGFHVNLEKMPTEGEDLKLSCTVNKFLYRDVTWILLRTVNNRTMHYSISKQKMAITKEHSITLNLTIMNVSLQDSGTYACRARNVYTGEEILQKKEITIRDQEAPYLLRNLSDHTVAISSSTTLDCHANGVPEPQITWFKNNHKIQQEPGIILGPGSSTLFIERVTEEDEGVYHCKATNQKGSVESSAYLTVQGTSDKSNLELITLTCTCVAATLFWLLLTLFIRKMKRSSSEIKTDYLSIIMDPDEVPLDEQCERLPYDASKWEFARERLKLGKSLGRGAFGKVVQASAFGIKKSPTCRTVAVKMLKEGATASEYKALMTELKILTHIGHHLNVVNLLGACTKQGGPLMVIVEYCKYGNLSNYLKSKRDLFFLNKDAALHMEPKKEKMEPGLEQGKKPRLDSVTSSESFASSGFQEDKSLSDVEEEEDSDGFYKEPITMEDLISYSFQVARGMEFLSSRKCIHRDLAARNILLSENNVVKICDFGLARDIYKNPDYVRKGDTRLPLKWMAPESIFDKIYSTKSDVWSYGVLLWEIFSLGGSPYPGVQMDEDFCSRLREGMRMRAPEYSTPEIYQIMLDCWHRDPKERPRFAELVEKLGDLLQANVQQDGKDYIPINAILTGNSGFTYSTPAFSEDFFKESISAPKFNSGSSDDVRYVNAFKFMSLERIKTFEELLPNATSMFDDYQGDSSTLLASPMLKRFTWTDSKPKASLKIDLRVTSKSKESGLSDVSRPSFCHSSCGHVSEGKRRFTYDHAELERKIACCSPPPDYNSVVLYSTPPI

In the case of N#C/C(=C(\N)Sc1ccc(N)cc1)c1ccccc1C(F)(F)F, the residual activity [1] is reported as 79%, the residual activity [2] is reported as 93% and the residual activity [3] is reported as 100%. For the same molecule, the residual activity [4] was 88%, the residual activity [5] was 73% and the residual activity [6] was 83%. For the same molecule, the residual activity [7] was 38%, the residual activity [8] was 62% and the residual activity [9] was 59%. It also gave a residual activity [10] of 65%, a residual activity [11] of 64% and a residual activity [12] of 86%. It also gave a residual activity [13] of 68%, a residual activity [14] of 71% and a residual activity [15] of 13%. It also gave a residual activity [16] of 69%, a residual activity [17] of 72% and a residual activity [18] of 95%. The residual activity [19] was 93% and the residual activity [20] was 97%.

With c1ccc2c(-c3ccncc3)c[nH]c2c1 the residual activity [1] was 97%, the residual activity [2] was 111% and the residual activity [3] was 72%. The residual activity [5] was 91%, the residual activity [6] was 85% and the residual activity [7] was 63%. For the same molecule, the residual activity [8] was 107%, the residual activity [9] was 78% and the residual activity [10] was 91%. The residual activity [11] was 60%, the residual activity [12] was 110% and the residual activity [13] was 92%. It also gave a residual activity [14] of 89%, a residual activity [15] of 78% and a residual activity [16] of 86%. The residual activity [17] was 50%, the residual activity [18] was 97% and the residual activity [19] was 83%. The residual activity [20] was 96%.

Work on N#CCCc1ccc2c(c1)-c1[nH]c3ccc([N+](=O)[O-])cc3c1CC(=O)N2 yielded a residual activity [2] of 16%, a residual activity [3] of 5% and a residual activity [4] of 15%. For the same molecule, the residual activity [5] was 6%, the residual activity [6] was 24% and the residual activity [7] was 11%. For the same molecule, the residual activity [8] was 19%, the residual activity [9] was 8% and the residual activity [10] was 10%. For the same molecule, the residual activity [11] was 2%, the residual activity [12] was 24% and the residual activity [13] was 19%. For the same molecule, the residual activity [14] was 17%, the residual activity [15] was 1% and the residual activity [16] was 2%. For the same molecule, the residual activity [17] was 2%.

Work on CC(=O)O/N=C1\C(=C2\C(=O)Nc3cc(Br)ccc32)Nc2ccccc21 yielded a residual activity [1] of 92%, a residual activity [2] of 107% and a residual activity [3] of 97%. The residual activity [4] was 10%, the residual activity [5] was -1% and the residual activity [6] was 24%. It also gave a residual activity [7] of 1%, a residual activity [8] of 3% and a residual activity [9] of 0%. It also gave a residual activity [10] of 2%, a residual activity [11] of 1% and a residual activity [12] of 33%. It also gave a residual activity [13] of 16%, a residual activity [14] of 1% and a residual activity [15] of 0%. The residual activity [16] was 67%, the residual activity [17] was 23% and the residual activity [18] was 94%. For the same molecule, the residual activity [19] was 88% and the residual activity [20] was 106%.

c1ccc(-c2n[nH]c3c2oc2ccccc23)cc1 showed a residual activity [5] of 49%, a residual activity [6] of 13% and a residual activity [7] of 1%. It also gave a residual activity [8] of 6%, a residual activity [9] of 0% and a residual activity [10] of 3%. For the same molecule, the residual activity [11] was 1%, the residual activity [12] was 6% and the residual activity [13] was 1%. The residual activity [14] was 86%, the residual activity [15] was 51% and the residual activity [16] was 84%. It also gave a residual activity [17] of 30%, a residual activity [18] of 94% and a residual activity [19] of 86%. The residual activity [20] was 95%.

Molecule Cc1ccc(NC2=CC(=O)c3sc(C)nc3C2=O)cc1 has a residual activity [1] of 96%, a residual activity [2] of 97% and a residual activity [3] of 104%. It also gave a residual activity [4] of 90%, a residual activity [5] of 109% and a residual activity [6] of 96%. It also gave a residual activity [7] of 91%, a residual activity [8] of 85% and a residual activity [9] of 81%. The residual activity [10] was 95%, the residual activity [11] was 84% and the residual activity [12] was 96%. It also gave a residual activity [13] of 79%, a residual activity [14] of 82% and a residual activity [15] of 93%. The residual activity [16] was 86%, the residual activity [18] was 99% and the residual activity [19] was 85%. For the same molecule, the residual activity [20] was 84%.

Cc1cc2ncc(-c3ccccc3)nc2cc1C showed a residual activity [2] of 107%, a residual activity [3] of 93% and a residual activity [5] of 91%. For the same molecule, the residual activity [6] was 85%, the residual activity [7] was 83% and the residual activity [8] was 47%. For the same molecule, the residual activity [9] was 25%, the residual activity [10] was 58% and the residual activity [11] was 26%. It also gave a residual activity [12] of 36%, a residual activity [13] of 6% and a residual activity [14] of 98%. It also gave a residual activity [15] of 27%, a residual activity [16] of 98% and a residual activity [17] of 90%. For the same molecule, the residual activity [18] was 102%, the residual activity [19] was 101% and the residual activity [20] was 102%.
